# Assay results as given in PubChem BioAssay (NCI).
# Compounds without any hit were thinned out: in the full panel of roughly 83,000, 20% have a hit.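 The test compound was applied at a single concentration to cells in 96-well plates for 48 hours, and percent growth was recorded.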 Unmarked numbers belong to inactive results. Calls of active or inactive are those of the source. How the source made its calls: active means growth percent below 10; inactive means the rest.
# Tests used:
# Assay in all cases: NCI-60 one-dose screen, 48 h (100 = growth as untreated, 0 = no growth, -100 = all killed)
# [1] = test system: SR leukemia; settings: 10 µM unless noted
# [2] = test system: RPMI-8226 leukemia; settings: 10 µM unless noted
# [3] = test system: OVCAR-8 ovarian; settings: 10 µM unless noted
# [4] = test system: OVCAR-5 ovarian; settings: 10 µM unless noted
# [5] = test system: OVCAR-4 ovarian; settings: 10 µM unless noted
# [6] = test system: SK-OV-3 ovarian; settings: 10 µM unless noted
# [7] = test system: IGROV1 ovarian; settings: 10 µM unless noted
# [8] = test system: OVCAR-3 ovarian; settings: 10 µM unless noted
# [9] = test system: HS 578T breast; settings: 10 µM
# [10] = test system: NCI/ADR-RES ovarian; settings: 10 µM unless noted
# [11] = test system: T-47D breast; settings: 10 µM unless noted
# [12] = test system: BT-549 breast; settings: 10 µM unless noted
# [13] = test system: MDA-MB-435 melanoma; settings: 10 µM unless noted
# [14] = test system: SW-620 colon; settings: 10 µM unless noted
# [15] = test system: MCF7 breast; settings: 10 µM unless noted
# [16] = test system: HCT-116 colon; settings: 10 µM unless noted
# [17] = test system: HCC-2998 colon; settings: 10 µM unless noted
# [18] = test system: KM12 colon; settings: 10 µM unless noted
SMILES,growth [1],growth [2],growth [3],growth [4],growth [5],growth [6],growth [7],growth [8],growth [9],growth [10],growth [11],growth [12],growth [13],growth [14],growth [15],growth [16],growth [17],growth [18]
COc1ccc(-c2nsc3c2NC(=O)CC3c2ccc3c(c2)OCO3)cc1 (configuration not stated),-21.6% (active),2.77% (active),26.2%,48.6%,66.8%,24.4%,19.7%,-26.3% (active),17.6%,13.9%,33.2%,53.6%,-38.5% (active),24.9%,22.7%,28.6%,39.4%,31.2%
O=C(Nc1ccc(Br)cc1)Nc1ccccc1Cl,84.9%,50%,79.8%,90.1%,75.1%,84.6%,63.9%,88.1%,99.7%,80%,74.9%,103%,102%,96.4%,71%,71.8%,91%,90.4%
CN(C)c1ccc(/C=N/Nc2nnc3n2N=C(c2ccc(Cl)cc2)CS3)cc1,94.1%,82.5%,96.5%,108%,98.8%,108%,84.4%,102%,92%,94%,84.2%,90.3%,97.5%,102%,77.4%,99%,106%,101%
O=C(CN1CCN(c2ccccc2)CC1)N1CCN(c2nnc(-c3ccc(Cl)cc3)c(-c3ccc(Cl)cc3)n2)CC1,23.1%,-39.6% (active),68%,111%,45.5%,103%,50.7%,64.3%,77.5%,60.4%,36.1%,46.2%,48.2%,68.8%,33%,25%,62.4%,46.1%
Cc1[nH]nc2ccc3nc(-c4ccc5[nH]ncc5c4)c4c(c3c12)CCCC4,1.09% (active),13%,28.2%,46.6%,38.4%,-19.6% (active),11.9%,32.8%,-6.38% (active),40%,24.1%,18.5%,3.38% (active),6.74% (active),28%,6.66% (active),45.2%,12.6%
Nc1nc(N)c2cc(CNc3ccc(Cl)c(Cl)c3)ccc2n1,-55.1% (active),-31.5% (active),-1.81% (active),48.4%,49.8%,49.9%,15.9%,12.1%,28.8%,28.3%,-52.6% (active),59.1%,-1.48% (active),-80.3% (active),-74.8% (active),-88.8% (active),-70.3% (active),-15.9% (active)
Oc1c(C(c2ccc(F)cc2)N2CCCCC2)ccc2cncnc12 (configuration not stated),15.7%,22.1%,8.68% (active),22.3%,5.59% (active),-14.9% (active),9.64% (active),11.1%,13%,20.3%,5.62% (active),25.8%,14.1%,18.1%,6.3% (active),11.1%,32.3%,16.2%
O=C(CI)NCCNc1cccc2c(S(=O)(=O)O)cccc12,90.4%,101%,110%,107%,110%,106%,97.6%,100%,104%,106%,103%,96.8%,93.2%,102%,99.9%,96%,112%,95.7%
CCCc1cc2c(cc1CN(Cc1cc3c(cc1CCC)OCO3)C(=N)OCC)OCO2,91.2%,55.2%,82.4%,98.9%,77.9%,92.7%,63.3%,69.1%,73.1%,91.2%,84.7%,80.4%,103%,81%,86.5%,41.2%,90.5%,92.8%
